The source of these data is PubChem BioAssay (NCATS).

Values joined by “and” are separate entries in the source; they are usually repeats but may differ in a detail not shown here. Equal values may be shown once. Results filed as inconclusive are left out. Active and inactive are the calls of the source. Unless noted, calls come from the whole dose curve.

The target of assay [1] is Bile acid receptor (Homo sapiens) (UniProt Q96RI1). In words: qHTS assay for small molecule agonists of farnesoid X receptor signaling (AID 588527).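 Note: series mostly up to about 77 µM; 0% = vehicle basal and 100% = reference agonist.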 Particulars: HEK293T FXR-UAS-bla, beta-lactamase ratio, 16 h; activation: stronger effect = higher value. The procedure, abridged: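 Read-out: beta-lactamase reporter fluorescence with CCF4 substrate in GeneBLAzer FXR-UAS-bla HEK293T cells, after 16 h compound exposure at 37 C. Response scaled between DMSO basal (0%) and chenodeoxycholic acid at 100 uM (100%).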
A general note: In qHTS, concentration-response curves come from the screen itself.

Assay [2] concerns the target Peroxisome proliferator-activated receptor delta (Homo sapiens) (UniProt Q03181). In words: qHTS assay for small molecule agonists of peroxisome proliferator-activated receptor delta signaling (AID 588534).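 Note: 0% = DMSO basal wells and 100% = positive control agonist at 10 µM.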 The procedure, abridged: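 Agonist-mode beta-lactamase reporter readout (CCF4 dye, 2 h at RT) after 18 h at 37 °C exposure to a titration; Hill-equation fitting gave EC50 and maximal response.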

A short description of assay [3]: qHTS assay for small molecule antagonists of peroxisome proliferator-activated receptor delta signaling (AID 588535; active = well fitted inhibition curve with a large enough effect in the signal ratio, with a control signal flat, not every such curve was filed as active; the % refers to the signal ratio;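 for max response: cells co-treated with a PPAR-delta agonist as stimulator during compound exposure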). Particulars: HEK293T PPARd-UAS-bla, beta-lactamase FRET ratio, 18 h; 460 nm channel. The gist of the method:
(§1)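 Inhibition of PPAR-delta response element-driven beta-lactamase expression is measured in HEK293T cells exposed to a compound titration series for 18 hrs at 37 C. Half-maximal inhibition comes from Hill equation fitting.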

Assay [4] addresses Peroxisome proliferator-activated receptor delta (Homo sapiens) (UniProt Q03181). Described as above. The gist of the method: as §1
For assay [5], the target named is Vitamin D3 receptor (Homo sapiens) (UniProt P11473). As to the kind of experiment: qHTS assay for small molecule agonists of vitamin D receptor signaling (AID 588543).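 Note: 0% = DMSO basal and 100% = reference agonist control.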 The procedure, abridged:
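GeneBLAzer VDR-UAS-bla HEK293T cells in 2% charcoal-stripped FBS medium were dosed with compound titrations for 16 h at 37 °C; CCF4 β-lactamase readout (405 nm ex, 460/530 nm em). EC50 and efficacy from Hill fits, normalized to 50 nM calcitriol (100%) and DMSO (0%).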

Assay [6] addresses Retinoic acid receptor RXR-alpha (Homo sapiens) (UniProt P19793). In words: qHTS assay for small molecule agonists of retinoid X receptor alpha signaling (AID 588544).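 Note: 0% = DMSO basal wells and 100% = reference agonist.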
Assay [7] addresses Thyroid hormone receptor beta (Homo sapiens) (UniProt P10828). In words: qHTS assay for small molecule agonists of thyroid hormone receptor beta signaling (AID 588545).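 Note: 0% = DMSO only and 100% = 10 nM T3.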 The gist of the method: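 TR-UAS-bla-GripTite HEK 293 cells in medium with 2% charcoal/dextran FBS, 0.1 mM NEAA and 1 mM sodium pyruvate were treated with titrated compounds for 18 hrs at 37 C. Beta-lactamase reporter was read with CCF4 dye (ex 405, em 460/530 nm); EC50 from Hill fits.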

Assay [8] is described as follows: qHTS assay for small molecule antagonists of retinoid X receptor alpha signaling (AID 588546; active = well fitted inhibition curve with a large enough effect in the signal ratio, with a control signal flat, not every such curve was filed as active; the % refers to the signal ratio;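 note: cells stimulated with 9-cis-retinoic acid as agonist; % is set by controls: 0 for no effect and ±100 for the full control effect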). Particulars: HEK293T RXRa-UAS-bla, beta-lactamase ratio, antagonist mode; measured here: W530 green channel, cytotoxicity proxy. The procedure, abridged:
(§2)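 Beta-lactamase reporter inhibition, read as CCF4 fluorescence ratio (ex 405, em 460/530 nm) after 2 h at RT. HEK293T UAS-bla cells, 2500/well, were stimulated with 9-cis-RA at 500 or 100 nM final alongside test compound for 18 h at 37 C.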

Assay [9] addresses Retinoic acid receptor RXR-alpha (Homo sapiens) (UniProt P19793). Described as above. Particulars: HEK293T RXRa-UAS-bla, beta-lactamase ratio, antagonist mode. The procedure, abridged: as §2
Assay [10] has as its target Thyroid hormone receptor beta (Homo sapiens) (UniProt P10828). As to the kind of experiment: qHTS assay for small molecule antagonists of thyroid hormone receptor beta signaling (AID 588547; active = well fitted inhibition curve with a large enough effect in the signal ratio, with a control signal flat, not every such curve was filed as active; the % refers to the signal ratio;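 note: cells stimulated with 0.4 nM T3 agonist during compound exposure; series mostly up to about 77 µM; % is set by controls: 0 for no effect and ±100 for the full control effect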). Particulars: TR-UAS-bla HEK293, beta-lactamase ratio, antagonist mode, 18 h. The procedure, abridged:
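TR-UAS-bla GripTite HEK293 cells in 2% charcoal/dextran FBS medium were preincubated 4 h at 37 C, given compound (0.59 nM to 92 uM) plus 0.4 nM T3 (final) for 18 h, then CCF4 for 2 h at RT; Hill fit gave IC50.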

The nature of assay [11]: qHTS assay for small molecule agonists of the antioxidant response element (ARE) signaling pathway (AID 651741; active = well fitted activation curve with a large enough effect in the signal ratio; the % refers to the signal ratio; note: % of control where 0% means no effect). The gist of the method: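 Reporter: beta-lactamase under ARE, stably in HepG2. Exposure: 16 h, 37 C, compounds delivered in DMSO by pin tool after 5 h cell preincubation. Readout: FRET substrate fluorescence after 2 h at RT.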
Assay [12] can be described thus: qHTS assay for small molecule activators of the p53 signaling pathway (AID 651743; active = well fitted activation curve with a large enough effect in the signal ratio, not every such curve was filed as active; the % refers to the signal ratio; note: series mostly up to about 92 µM; % of control where 0% means no effect). Particulars: HCT-116 p53RE-bla, beta-lactamase FRET ratio, 16 h; activation: stronger effect = higher value. The gist of the method:
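Agonist-mode quantitative HTS in HCT-116 cells carrying a p53-response-element beta-lactamase reporter; 16 h compound treatment at 37 C, then FRET substrate loading for 2 h at room temperature and fluorescence read.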

The nature of assay [13]: qHTS assay for environmental chemicals that activate the Aryl hydrocarbon Receptor (AhR) signaling pathway (AID 651777; active = well fitted curve in the direction sought with a large enough effect; an effect the other way counts as inactive or inconclusive; note: % of control where 0% means no effect; nearly all actives have a fitted effect of over 15% in size). Particulars: 1A2-DRE human hepatoma cells, luciferase, 24 h; activation: stronger effect = higher value. The gist of the method: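 Measured luciferase activity, read 30 min after One-Glo addition at room temperature, from human hepatoma cells bearing a dioxin response element–CYP1A2 promoter reporter and exposed to compound for 24 hr at 37 C.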

Assay [14] has as its target Peroxisome proliferator-activated receptor alpha (Homo sapiens) (UniProt Q07869). In words: qHTS assay for small molecule agonists of the peroxisome proliferator-activated receptor alpha (PPARalpha) signaling pathway (AID 651778; active = well fitted curve in the direction sought with a large enough effect; an effect the other way counts as inactive or inconclusive; note: % of control where 0% means no effect). Particulars: PathHunter PPARalpha complementation, chemiluminescence, 6 h; max response: stronger effect = higher value. The procedure, abridged:
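Cells plated at 2,000/well and held overnight at 37 C, 5% CO2, then compound added by pin tool for 6 hr; after PathHunter detection reagent and 60 min at room temperature, chemiluminescence from enzyme complementation was read.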

A short description of assay [15]: qHTS assay for small molecule agonists of the antioxidant response element (ARE) signaling pathway measured by Nrf2-dependant transcriptional activity (AID 720636; active = well fitted curve in the direction sought with a large enough effect in the repeat runs; an effect the other way counts as inactive or inconclusive;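 note: HepG2 cells with an ARE-driven luciferase reporter; % of control where 0% means no effect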). The procedure, abridged: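 In HepG2 cells engineered with an Nrf2-responsive luciferase gene, ARE induction was quantified as luminescence after 16 hr compound treatment at 37 C.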
Assay [16] is described as follows: qHTS assay for small molecule agonists of the antioxidant response element (ARE) signaling pathway measured by Nrf2-dependant transcriptional activity - cell viability counter screen (AID 720653; active = well fitted curve in the direction sought with a large enough effect in the repeat runs; an effect the other way counts as inactive or inconclusive; note: % is set by controls: 0 for no effect and ±100 for the full control effect). Particulars: ARE-bla HepG2 viability, CellTiter-Glo ATP luminescence, 16 h; max response: stronger effect = lower value. The procedure, abridged: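 ARE-bla HepG2 cells (2,000/well) rested 5 hrs at 37C/5% CO2, then exposed to compounds in DMSO for 16 hrs. Viability was read in the same wells as intracellular ATP by luminescence, 30 min at room temperature after reagent addition.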

Assay [17] can be described thus: qHTS assay for cell viability of the p53RE-bla HCT-116 cell line (AID 743292; active = well fitted curve in the direction sought with a large enough effect; an effect the other way counts as inactive or inconclusive; note: % is set by controls: 0 for no effect and ±100 for the full control effect; nearly all actives have a fitted effect of over 55% in size). The procedure, abridged:
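Intracellular ATP of p53RE-bla HCT-116 cells measured by luciferase luminescence following 16 h compound incubation at 37 C; DMSO-only wells served as vehicle controls.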

Assay [18] deals with Nuclear receptor subfamily 1 group I member 2 (Rattus norvegicus) (UniProt Q9R1A7). As to the kind of experiment: qHTS assay for small molecule activators of the rat pregnane X receptor (rPXR) signaling pathway (AID 651751; call rule not given here; note: 0% is about no effect). Particulars: rPXR reporter cells, luciferase (One-Glo), 24 h.
Assay [19] is described as follows: qHTS assay for cell viability of HEK293 cells (AID 743288; active = well fitted curve in the direction sought with a large enough effect; an effect the other way counts as inactive or inconclusive; note: % is set by controls: 0 for no effect and ±100 for the full control effect; nearly all actives have a fitted effect of over 50% in size). Particulars: ATP luminescence (CellTiter-Glo), 18 h; max response: stronger effect = lower value. The procedure, abridged:
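After 18 h compound exposure at 37 C, parental HEK293 cells (2,000/well) are lysed with CellTiter-Glo and luminescence is read following 30 min at room temperature.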

Bile acid receptor (Homo sapiens), sequence (Q96RI1 whole entry, looked up): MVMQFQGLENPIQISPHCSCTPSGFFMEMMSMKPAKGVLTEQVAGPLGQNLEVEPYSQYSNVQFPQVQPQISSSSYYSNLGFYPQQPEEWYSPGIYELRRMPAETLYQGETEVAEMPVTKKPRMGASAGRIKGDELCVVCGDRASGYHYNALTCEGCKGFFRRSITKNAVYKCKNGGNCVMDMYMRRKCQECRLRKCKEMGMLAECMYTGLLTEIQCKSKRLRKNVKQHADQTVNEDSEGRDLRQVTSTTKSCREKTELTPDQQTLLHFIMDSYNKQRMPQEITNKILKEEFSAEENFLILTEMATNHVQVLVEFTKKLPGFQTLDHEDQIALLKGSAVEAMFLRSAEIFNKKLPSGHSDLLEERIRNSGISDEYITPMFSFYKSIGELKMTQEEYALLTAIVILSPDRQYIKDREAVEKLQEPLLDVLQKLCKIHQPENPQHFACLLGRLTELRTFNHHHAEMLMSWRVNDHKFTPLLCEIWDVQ
Vitamin D3 receptor (Homo sapiens), sequence (P11473 whole entry, looked up): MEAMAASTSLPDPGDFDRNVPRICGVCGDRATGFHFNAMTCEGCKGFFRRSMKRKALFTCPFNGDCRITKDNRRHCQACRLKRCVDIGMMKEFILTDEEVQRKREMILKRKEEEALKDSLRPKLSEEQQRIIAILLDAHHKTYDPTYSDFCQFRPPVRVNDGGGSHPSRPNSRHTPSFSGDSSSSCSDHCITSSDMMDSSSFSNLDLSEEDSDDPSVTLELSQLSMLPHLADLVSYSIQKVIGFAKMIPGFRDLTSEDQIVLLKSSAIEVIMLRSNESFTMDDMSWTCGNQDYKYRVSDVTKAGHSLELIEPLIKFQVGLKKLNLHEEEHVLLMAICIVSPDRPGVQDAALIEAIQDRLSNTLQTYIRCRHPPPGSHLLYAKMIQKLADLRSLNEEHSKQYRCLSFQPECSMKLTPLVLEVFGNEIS
Retinoic acid receptor RXR-alpha (Homo sapiens), sequence (P19793 whole entry, looked up): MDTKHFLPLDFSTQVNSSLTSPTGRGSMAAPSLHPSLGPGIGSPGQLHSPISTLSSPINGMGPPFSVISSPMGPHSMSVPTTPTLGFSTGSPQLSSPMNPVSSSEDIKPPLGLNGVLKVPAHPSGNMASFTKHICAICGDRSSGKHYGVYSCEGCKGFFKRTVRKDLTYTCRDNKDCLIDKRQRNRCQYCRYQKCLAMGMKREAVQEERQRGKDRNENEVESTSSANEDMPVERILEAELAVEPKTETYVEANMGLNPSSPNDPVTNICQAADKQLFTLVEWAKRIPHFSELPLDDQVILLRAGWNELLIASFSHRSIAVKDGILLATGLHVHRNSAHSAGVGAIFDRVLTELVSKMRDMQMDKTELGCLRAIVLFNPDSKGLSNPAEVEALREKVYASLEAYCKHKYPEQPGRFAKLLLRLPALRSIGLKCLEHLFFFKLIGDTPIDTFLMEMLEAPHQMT
Thyroid hormone receptor beta (Homo sapiens), sequence (P10828 whole entry, looked up): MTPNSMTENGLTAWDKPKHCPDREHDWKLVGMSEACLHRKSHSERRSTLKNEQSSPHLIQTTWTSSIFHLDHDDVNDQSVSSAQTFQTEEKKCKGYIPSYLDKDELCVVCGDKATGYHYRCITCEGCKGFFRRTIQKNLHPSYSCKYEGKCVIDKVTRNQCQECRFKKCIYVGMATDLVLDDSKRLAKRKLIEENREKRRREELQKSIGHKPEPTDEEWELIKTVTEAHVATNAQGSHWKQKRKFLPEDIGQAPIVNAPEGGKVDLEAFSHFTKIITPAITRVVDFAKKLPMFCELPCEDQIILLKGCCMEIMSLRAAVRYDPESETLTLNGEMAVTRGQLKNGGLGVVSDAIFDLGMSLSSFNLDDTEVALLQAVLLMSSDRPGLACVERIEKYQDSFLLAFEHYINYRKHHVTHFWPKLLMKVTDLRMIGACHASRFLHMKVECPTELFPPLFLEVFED
Peroxisome proliferator-activated receptor delta (Homo sapiens), sequence (Q03181 whole entry, looked up): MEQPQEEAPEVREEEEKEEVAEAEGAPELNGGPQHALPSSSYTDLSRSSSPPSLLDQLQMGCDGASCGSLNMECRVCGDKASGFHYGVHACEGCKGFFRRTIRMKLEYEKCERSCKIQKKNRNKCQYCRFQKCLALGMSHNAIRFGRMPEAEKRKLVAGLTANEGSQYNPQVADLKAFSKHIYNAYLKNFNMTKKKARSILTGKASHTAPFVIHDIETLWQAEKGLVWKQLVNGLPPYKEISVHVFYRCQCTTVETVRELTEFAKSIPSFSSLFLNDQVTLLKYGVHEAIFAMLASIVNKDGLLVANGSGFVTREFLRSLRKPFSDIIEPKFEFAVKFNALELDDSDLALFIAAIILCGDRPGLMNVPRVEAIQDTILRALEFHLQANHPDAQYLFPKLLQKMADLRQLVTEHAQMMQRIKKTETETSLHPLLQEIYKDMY
Peroxisome proliferator-activated receptor alpha (Homo sapiens), sequence (Q07869 whole entry, looked up): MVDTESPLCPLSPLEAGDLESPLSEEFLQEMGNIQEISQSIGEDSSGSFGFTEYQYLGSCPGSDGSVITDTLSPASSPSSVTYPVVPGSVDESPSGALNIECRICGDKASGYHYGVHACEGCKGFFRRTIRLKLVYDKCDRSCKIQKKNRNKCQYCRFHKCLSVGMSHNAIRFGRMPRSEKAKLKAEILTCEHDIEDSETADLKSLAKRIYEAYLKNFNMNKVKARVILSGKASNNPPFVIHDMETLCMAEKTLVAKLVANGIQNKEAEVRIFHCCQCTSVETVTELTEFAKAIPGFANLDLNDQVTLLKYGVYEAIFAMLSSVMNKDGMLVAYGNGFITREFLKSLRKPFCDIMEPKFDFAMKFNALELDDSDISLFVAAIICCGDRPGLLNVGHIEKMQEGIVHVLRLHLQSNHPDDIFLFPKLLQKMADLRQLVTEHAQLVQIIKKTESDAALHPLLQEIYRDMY
Nuclear receptor subfamily 1 group I member 2 (Rattus norvegicus), sequence (Q9R1A7 whole entry, looked up): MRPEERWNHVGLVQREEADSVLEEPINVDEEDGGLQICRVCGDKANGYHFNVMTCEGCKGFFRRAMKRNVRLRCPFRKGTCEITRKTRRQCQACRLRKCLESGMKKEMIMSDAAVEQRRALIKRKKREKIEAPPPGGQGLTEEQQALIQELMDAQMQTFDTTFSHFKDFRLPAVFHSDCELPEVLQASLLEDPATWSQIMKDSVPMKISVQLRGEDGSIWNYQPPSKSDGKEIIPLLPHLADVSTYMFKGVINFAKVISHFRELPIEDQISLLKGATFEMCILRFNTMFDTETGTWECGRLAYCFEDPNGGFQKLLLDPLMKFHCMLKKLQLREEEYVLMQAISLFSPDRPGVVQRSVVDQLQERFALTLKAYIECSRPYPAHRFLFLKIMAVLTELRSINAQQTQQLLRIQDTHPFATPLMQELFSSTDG

In the case of `CCCCCCCCCCCCN(C)C`, the activation in assay [1] is 2.94% (inactive); in assay [12] it was 0.386% (inactive); in [13], -2.66% (inactive). The call in [2] and in [5] was inactive. Further, the max response was -18.8% in assay [3]; 1.32% in assay [8]; -14.3% (inactive) in [9]; -1.36% (inactive) in [14]; -0.69% (inactive) in assay [16]; -0.417% (inactive) in [18]. For the same molecule, the Potency result in [4], in assay [6], in [7], in assay [11], in [15] and in assay [17] was “inactive” in each case. Besides, the activity change % (negative = inhibition) in [10] was -6.18% (inactive).
In the case of `COC(=O)c1ccc(C=O)cc1`, the activation in assay [1] is 0.0505% (inactive) and 0.394% (inactive). Also, the molecule was classed as inactive in assay [2].
Consider `Nc1cccc(O)c1`, for which the activation in assay [1] is -1.81% (inactive). The call in assay [2] was inactive.
For `C/C=C/C/C=C\CCCCCCCCOC(C)=O`, the activation in assay [1] is -4.9% (inactive). Besides, the call in assay [2] was inactive.
For the molecule `O=C(/C=C/c1ccc(O)c(O)c1)O[C@@H](C(=O)O)[C@@H](OC(=O)/C=C/c1ccc(O)c(O)c1)C(=O)O`, in assay [1], the activation is -1.16% (inactive). The molecule was called inactive in assay [2].
As to `N=C1C=CC(=C(c2ccc(N)cc2)c2ccc(N)cc2)C=C1`, the activation in [1] is 3.86% (inactive).
In the case of `CC(C)(C)c1cc(C(C)(C)C)c(O)c(C(C)(C)C)c1`, the activation in [1] was 8.66% (inactive). For the same molecule, in [2], the outcome was inactive.
Take `O=C1OC(O)C(C(Cl)Cl)=C1Cl` (stereo not drawn): the activation in assay [1] was 16.6% (inactive).
For `CC(C)N(C(=O)SCC(Cl)=C(Cl)Cl)C(C)C`, the figures for the activation in [1] and in [12] were 4.22% (inactive) and -5.02% (inactive), respectively. The call in assay [2] and in assay [5] was inactive. Also, the max response was 9.5% in [8]; 10.8% (inactive) in assay [9]; 22.8% (inactive) in assay [14]; 15.1% (inactive) in assay [16]; 2.96% (inactive) in [19]. The activity change % (negative = inhibition) in assay [10] is -15.2% (inactive). In addition, in [15], the Potency entry is “inactive”.
As to `O=C(O)c1ccc(Cl)cc1Cl`, the activation in assay [1] is -2.47% (inactive). Further, the result in assay [2] was inactive.
With `FC(F)(F)c1ccccc1Cl`, the activation in assay [1] is -1.54% (inactive). Moreover, the molecule was called inactive in assay [2].
In the same order, the values of `O=S(c1ccc(Cl)cc1)c1cc(Cl)c(Cl)cc1Cl` (stereo not drawn) are 0.155% (inactive) and “inactive”.
For `CC(COCC(C)OC(=O)c1ccccc1)OC(=O)c1ccccc1` (stereo not drawn), in that order: 3.09% (inactive) and “inactive”.
Regarding `O=C(O)[C@@H]1[C@H](C(=O)O)[C@@]2(Cl)C(Cl)=C(Cl)[C@]1(Cl)C2(Cl)Cl`, the activation is 7.2% (inactive) in assay [1] and 1.48% (inactive) in [13]. Moreover, the molecule was called inactive in [2]. Also, the max response was 2.51% in assay [3]; 0.99% (inactive) in assay [14]; -22.8% (inactive) in assay [16]; -18.3% (inactive) in assay [19]; 4.23% (inactive) in [18]. Further, the Potency result in [4], in assay [6], in assay [7], in assay [15] and in assay [17] was “inactive” each time.
For the molecule `CC(c1ccc(O)cc1)(c1ccc(O)cc1)c1ccc(O)cc1`, the activation in assay [1] was 12.5% (inactive); in assay [13], -4% (inactive). Also, the molecule was called inactive in assay [2] and in [5]. In addition, the Potency result in assay [7] and in [15] was “inactive” each time. For the same molecule, the activity change % (negative = inhibition) in assay [10] is -15% (inactive). Also, the max response is -5.19% (inactive) in assay [14], -3.26% (inactive) in assay [16], -0.68% (inactive) in assay [19] and -0.575% (inactive) in assay [18].
